In PubChem BioAssay one finds z-score data, which are given here for 35 compounds.

The assay in a line: A549 cell viability effects, profiling panel, calcein-AM fluorescence, 48 h, basal (AID 1162). Also: test concentration not given here. The note with it: higher = more signal.
On to `Cc1ccc(S(=O)(=O)N2[C@@H](c3ccccc3)C(C(=O)O)=C[C@H]2C(C)(C)C)cc1`, for which the z-score was -0.756.
As for `C=C1C(=O)C=C2CN(C(=O)c3ccccc3)[C@@](Cc3ccc(F)cc3)(C(=O)OC)[C@@H]12`, the z-score is -3.89.
Turning to `COC(=O)[C@@]1(Cc2ccc(F)cc2)[C@H]2c3cc(C(=O)N4CCCC4)n(CCc4c[nH]c5cc(F)ccc45)c3C[C@H]2CN1C(=O)c1ccccc1`, the z-score is -0.767.
The same measure for `CCCCN1CC=CC23O[C@@H]4C=CCCOC(=O)C4[C@H]2C(=O)N(CCO)[C@@H]3C1=O` (stereo not given in full): -0.725.
The same measure for `Cc1ccc(S[C@]2(C(=O)NC3CC3)CC(=O)N(C3Cc4ccccc4C3)[C@@H]2c2ccc(CO)cc2I)cc1`: 0.828; for `C=CCOC(=O)[C@H]1[C@@H]2C(=O)O[C@@H](c3ccccc3)[C@@H](c3ccccc3)N2[C@@H](c2ccc(OCCOC(=O)[C@H]3C[C@H]4C(=O)NCC(=O)N4[C@H]3c3cccc(OCCO)c3)cc2)[C@]12C(=O)Nc1ccc(I)cc12`: 0.0164; for `CC1(C)OB(/C=C\CC(OC(=O)c2ccncc2)c2ccccc2)OC1(C)C` (stereo not given): -0.0116.
To `CC[C@@H](O[Si](C#C[Si](C(C)C)(C(C)C)C(C)C)(C(C)C)C(C)C)c1cn([C@H](CO)Cc2ccccc2)nn1` belongs -0.28; to `C=C[C@H](OC)[C@@H](O)c1ccc(OC)c(O)c1`, -0.107.
On to `CC(C)(C)OC(=O)CC[C@@]1(C(N)=O)N=C(c2ccc(OCCCO)cc2)O[C@@H]1c1ccccc1CN=[N+]=[N-]`, for which the z-score is 0.105.
Consider `COCCOC(=O)N1C(=O)[C@@]2(c3cc(C#CCNC(N)=O)ccc31)[C@H](c1ccc(O)cc1)N1[C@H](c3ccccc3)[C@H](c3ccccc3)OC(=O)[C@H]1[C@@H]2C(=O)N1CCc2cc(OC)c(OC)cc2C1`, for which the z-score was 0.571.
The same measure for `COc1cc2c(cc1O)C(C)N(Cc1sc3ccccc3c1Cl)CC2` (stereo not given): 0.0824; for `COCCOC(=O)N1C(=O)[C@@]2(c3cc(C#CCC(C(=O)OC)C(=O)OC)ccc31)[C@H](C(N)=O)[C@H]1C(=O)O[C@H](c3ccccc3)[C@H](c3ccccc3)N1[C@@H]2c1ccccc1OCCO`: 1.3; for `C[C@H]1C2[C@H](Cc3ccccc3)NC(=O)[C@]23C(=O)N[C@@H](Cc2ccccc2)C(=O)N2CCC[C@H]2C(=O)NC/C=C/CC/C=C/C3[C@@H]2O[C@]12C` (stereo not given in full): -0.168.
To `C[C@@]1([C@@H](NS(=O)(=O)c2cccc3cccnc23)c2ccc(-c3ccccc3)cc2)C[C@H]1C1CCCCC1` belongs -1; to `COc1ccc(CCNC(=O)[C@@H]2c3ccccc3C(=O)N(Cc3cc(F)cc(C(F)(F)F)c3)[C@H]2c2ccc(CO)cc2)cc1`, 2.41.
`C=CC[C@H](O)c1ccc(O)c(F)c1`: the z-score is -0.402.
Turning to `CC(C)N1CC=CC23O[C@@H]4/C=C\CCCOC(=O)C4[C@H]2C(=O)N(C(C)CO)[C@@H]3C1=O` (stereo not given in full), the z-score was 0.0513.
Consider `C=CCOC(=O)[C@@H]1[C@H]2C(=O)O[C@H](c3ccccc3)[C@H](c3ccccc3)N2[C@H](c2ccc(OCCOC(=O)[C@H]3C[C@H]4C(=O)N[C@@H](CCCCN(C)C)C(=O)N4[C@H]3c3cccc(OCCO)c3)cc2)[C@@]12C(=O)Nc1ccccc12`, for which the z-score was -0.555.
The same measure for `COCCOC(=O)N1C(=O)[C@@]2(c3cc(C#CC4=CCCCC4)ccc31)[C@H](C(=O)N1CCCCCCC1)[C@H]1C(=O)O[C@H](c3ccccc3)[C@H](c3ccccc3)N1[C@@H]2c1ccccc1OCCO`: -0.314.
Regarding `CCCCCN1CC=CC23O[C@@H]4/C=C\CCCOC(=O)C4[C@H]2C(=O)N(CCO)[C@@H]3C1=O` (stereo not given in full), the z-score was 0.415.
The same measure for `CC(C)N1C(=O)[C@@]2(Cc3ccccc31)c1ccccc1C(=O)N(Cc1ccccc1)[C@H]2c1ccc(CO)cc1`: -0.128; for `C=C(CC1([C@@H](NP(=O)(c2ccccc2)c2ccccc2)[C@H]2C[C@@H]2CCCC)CC1)c1cccc(OC)c1`: -1.61; for `CC[C@@H](O[Si](C#C[Si](C(C)C)(C(C)C)C(C)C)(C(C)C)C(C)C)c1cn(Cc2cccc(Cl)c2)nn1`: -0.163.
As for `COCCCNC(=O)[C@]1(Cc2ccccc2CN=[N+]=[N-])N=C(c2ccc(OCCCO)cc2)O[C@@H]1c1ccccc1N=[N+]=[N-]`, the z-score was -0.532.
To `COc1ccc([Si](C)(C)[C@H]2[C@H](CC(=O)N(CCO)Cc3ccccc3)O[C@@]3(C(=O)N(Cc4cccc(N5CCCCC5=O)c4)c4ccccc43)[C@@H]2C)cc1` belongs -0.166.
To `C=C(/C=C\CNS(=O)(=O)c1ccc(C)cc1)[C@H](O)[C@H]1CCCN1S(=O)(=O)c1ccccc1[N+](=O)[O-]` belongs -0.635; to `[N-]=[N+]=NCc1ccccc1[C@H]1OC(c2ccc(OCCCO)cc2)=N[C@@]1(Cc1ccccc1N=[N+]=[N-])C(N)=O`, -0.0372.
To `C=CCN1C(=O)[C@@]2(O[C@@H](CCO)[C@H]([Si](C)(C)c3ccc(OC)cc3)[C@H]2C)c2cc(N3CCCCC3=O)ccc21` belongs -0.816; to `Cc1ccc(S[C@]2(C(=O)NCc3ccccc3)CC(=O)N(Cc3ccccc3C(F)(F)F)[C@@H]2c2ccc(CO)cc2I)cc1`, 1.13.
Consider `C=C[C@H](C)[C@@H](OC(=O)Nc1ccc(SC)cc1)c1ccc(OCCO)cc1`, for which the z-score is -0.305.
To `CN(C)C(=O)[C@]1(CCS(=O)(=O)c2ccccc2)N=C(c2ccc(OCCCO)cc2)O[C@@H]1c1ccccc1CN=[N+]=[N-]` belongs -0.306.
To `COC(=O)[C@]1(Cc2ccccc2N=[N+]=[N-])N=C(c2ccc(OCCCO)cc2)O[C@@H]1c1ccccc1CN=[N+]=[N-]` belongs -3.36; to `COc1cccc(C)c1NC(=O)O[C@H]1[C@H](OC(=O)Nc2ccccc2)[C@@H](OC(=O)Nc2ccccc2)[C@@H](OC)O[C@@H]1CO`, -1.86; to `COCCCNC(=O)[C@@]1(c2ccc([N+](=O)[O-])cc2)CC(=O)N(C2CCCCC2)[C@@H]1c1ccc(CO)cc1I`, 1.22.
